Assay outcomes deposited in PubChem BioAssay by National Center for Advancing Translational Sciences (NCATS).
JMJD2A Tudor inh – qHTS Assay for Inhibitors of JMJD2A-Tudor Domain. Lysine-specific demethylase 4A (Homo sapiens), O75164. AlphaScreen JMJD2A-Tudor / H3K4me3 peptide binding. Potency, µM (series often up to 114 µM), without a hit: top-dose activity change, negative = inhibition, usual class: inhibitors. hit rate 4.4% among 390,000. AID 504339, 2011; note: potency is the fitted concentration of half-maximal effect; % is set by controls: 0 for no effect and ±100 for the full control effect; nearly all actives have a fitted effect of over 50% in size
PLK1 PBD inh – qHTS for Inhibitors of PLK1-PDB (polo-like kinase 1 - polo-box domain): Primary Screen; AID 720504, 2013; Potency, µM, without a hit: max response, negative = inhibition, usual class: inhibitors; hit rate 2.8% among 360,000; Serine/threonine-protein kinase PLK1 (Homo sapiens), P53350; Plk1 PBD binding of FITC phosphopeptide, fluorescence polarization; note: potency is the fitted concentration of half-maximal effect; series mostly up to about 57 µM; % is set by controls: 0 for no effect and ±100 for the full control effect; nearly all actives have a fitted effect of over 65% in size
G9a block – qHTS Assay for Inhibitors of Histone Lysine Methyltransferase G9a; Histone-lysine N-methyltransferase EHMT2 (Homo sapiens), Q96KQ7; G9a H3K9 monomethylation, AlphaScreen, 2 h; Potency, µM (highest dose often 102 µM), without a hit: at the highest dose activity, negative = inhibition, actives largely listed as inhibitors; hit rate 8.8% among 350,000; AID 504332, 2011; note: potency is the fitted concentration of half-maximal effect; % is set by controls: 0 for no effect and ±100 for the full control effect; nearly all actives have a fitted effect of over 75% in size
Target sequence (Q96KQ7 913-1193 limits assumed): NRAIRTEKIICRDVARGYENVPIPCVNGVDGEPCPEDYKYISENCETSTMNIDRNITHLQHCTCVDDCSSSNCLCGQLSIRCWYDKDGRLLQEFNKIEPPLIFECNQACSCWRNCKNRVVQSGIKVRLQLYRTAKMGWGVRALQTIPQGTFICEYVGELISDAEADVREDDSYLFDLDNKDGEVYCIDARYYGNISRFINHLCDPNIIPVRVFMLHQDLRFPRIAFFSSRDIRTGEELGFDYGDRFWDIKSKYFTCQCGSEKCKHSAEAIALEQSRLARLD
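Methyltransferase reactions run at room temperature for 2 h (20 nM enzyme, 500 nM biotin-H3K9 peptide, 20 uM SAM) after a 15 min compound preincubation; product detected by AlphaScreen beads and anti-H3K9me1 antibody.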
HP1b binding inh – HTS for Inhibitors of HP1-beta Chromodomain Interactions with Methylated Histone Tails; AlphaScreen HP1-beta / biotin-H3K9me3 peptide binding; hit rate 0.56% among 390,000; Potency, µM (series often up to 114 µM), inactives show at the highest dose activity change, negative = inhibition, most hits filed as inhibitors; Chromobox protein homolog 1 (Homo sapiens), P83916; note: potency is the fitted concentration of half-maximal effect; nearly all actives have a fitted effect of over 70% in size
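Compound inhibition of the preformed complex between 50 nM HP1-beta and 50 nM biotinylated H3K9me3 peptide was read by AlphaScreen. Buffer was PBS pH 7.4 with 0.01% Tween-20. Incubations ran 30 min at room temperature, with 10 ug/mL donor/acceptor beads.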
BAZ2B inh – qHTS Assay for Inhibitors of BAZ2B | AlphaScreen BAZ2B-H3K14Ac peptide displacement | Potency, µM (doses to about 114 µM), inactives show at the top dose activity change, negative = inhibition, actives largely listed as inhibitors | AID 504333, 2011 | hit rate 4.4% among 360,000 | Bromodomain adjacent to zinc finger domain protein 2B (Homo sapiens), Q9UIF8; note: potency is the fitted concentration of half-maximal effect; % is set by controls: 0 for no effect and ±100 for the full control effect; nearly all actives have a fitted effect of over 60% in size
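Compounds, titrated to a top concentration of 110 uM, were incubated 30 min at room temperature with preformed BAZ2B/acetyl-K14 H3 peptide complex (50 nM each). Proximity signal was measured by AlphaScreen after 20 min with beads.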
PI5P4Ka inh – qHTS for Inhibitors of phosphatidylinositol 5-phosphate 4-kinase (PI5P4K) | Phosphatidylinositol 5-phosphate 4-kinase type-2 alpha (Homo sapiens), P48426 | PI5P4Kalpha enzyme, ADP-Glo luminescence, 60 min; active compounds read low | hit rate 1.2% among 330,000 | AID 652105, 2013 | max response, %; active = max response of -50% or lower; inconclusive = between -30% and -50%; inactive = -30% or higher; note: value at the top dose of about 77 µM; % is set by controls: 0 for no effect and ±100 for the full control effect
Target sequence (P48426 whole entry, looked up): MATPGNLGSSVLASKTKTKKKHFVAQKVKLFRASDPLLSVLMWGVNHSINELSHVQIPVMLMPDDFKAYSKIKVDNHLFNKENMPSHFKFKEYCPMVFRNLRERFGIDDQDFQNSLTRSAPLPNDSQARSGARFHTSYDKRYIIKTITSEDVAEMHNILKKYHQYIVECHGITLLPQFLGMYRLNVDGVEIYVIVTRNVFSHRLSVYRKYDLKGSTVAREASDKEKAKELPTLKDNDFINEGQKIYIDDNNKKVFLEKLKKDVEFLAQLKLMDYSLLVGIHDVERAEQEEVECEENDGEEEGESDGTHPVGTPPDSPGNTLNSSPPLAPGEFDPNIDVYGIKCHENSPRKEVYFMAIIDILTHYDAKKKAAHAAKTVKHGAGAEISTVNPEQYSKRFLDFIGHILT
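qHTS, 1536-well: enzyme/substrate mix, compound by pin tool, 5 microM ATP final; RT 60 min; ADP-Glo reagents 1 (45 min) then 2 (30 min); luminescence.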
Numbers without * were called inactive; ? = inconclusive; . = no result given; [ ] = another dose, or the depositor's remark. Rows were chosen to be rich in hits. Some 12% of all compounds tested hit in one or more screens of this group. Unless noted, calls come from the whole dose curve; as a rule, active = well fitted curve in the direction sought with a large enough effect; inconclusive = small, poorly fitted or top-dose-only effect, or another doubt; inactive = no such curve, though single readings can be large; an effect the other way counts as inactive or inconclusive.

SMILES	JMJD2A Tudor inh	PLK1 PBD inh	G9a block	HP1b binding inh	BAZ2B inh	PI5P4Ka inh
CCOC(=O)N(C)OC(=O)Nc1ccc(Cl)c(Cl)c1	-15.5%	2.12µM*	?	?	.	.
COc1ccccc1/C=C\C=N\n1c(C2CCCCC2)n[nH]c1=S	-22.1%	?	-4.6%[0.0925 µM]	?	?	-3.7
CCc1cccc(OCCn2ccnc2)c1	11.2µM*	-11.5%	8.91µM*	?	50.1µM*	-8.5
CCC(Oc1ccccc1)C(=O)Nc1cc(-c2ccccc2F)nn1-c1ccccc1 (configuration not stated)	-7.1%	.	0.5%[59 µM]	13.5%[57 µM]	16.4%	.
COc1cccc(/C(O)=C/c2nc3ccc(C(=O)NCCc4ccc(Cl)cc4)cc3[nH]c2=O)c1	-7.4%	?	?	17.9%	4.3%	-92.9*
O=[N+]([O-])c1ccc(C2Nc3cccc4cccc(c34)N2)cc1	?	-7.5%	28.2µM*	?	44.7µM*	-29.6
O=C(/C=C/c1ccco1)N1CCN(S(=O)(=O)c2ccccc2)CC1	56.2µM*	-26.1%	.	50.1µM*	.	?
CS(=O)(=O)c1ncc(Cl)c(C(=O)Nc2ccc3ccccc3c2)n1	2.8%	9.47µM*	10µM*	41.3%	-36.5%	5.1
CN(C)c1ccc(NC(=O)CCCCCn2nnc3ccccc3c2=O)cc1	-24.8%	-7.8%	50.1µM*	16.2%	-19.8%	1.2
Cc1cc(S(=O)(=O)N2CCOCC2)ccc1F	79.4µM*	29.9µM*	-1.8%[59 µM]	?	-4.8%	-2.6
Cc1ccc2c(c1)c1c(n2C)C(=O)CCC1	15.7%	-6.8%	11.8%[12.7 µM]	63.4%	17.1%	1.2
Cc1cc(O)ccc1Nc1nc(-c2cccs2)cs1	?	-27.1%	44.7µM*	-16.2%	?	-1.6
COC(=O)/C=C1/SC(=NC(=O)c2ccccc2)NC1=O	?	-25.8%	22.4µM*	14.8%	-34.7%	-16.0
CCOC(=O)c1cccc(NC(=O)N2CCC(CN3CCCCCC3)CC2)c1	-17.8%	.	-29.5%[59 µM]	9.2%	-3.2%	.
FC(F)(F)c1ccccc1-n1c(-c2ccco2)n[nH]c1=S	-29.5%	-10.4%	15.8µM*	49.0%	-2.3%	-1.2
COc1ccccc1-c1noc(-c2cc(OC)c(OC)c(OC)c2)n1	?	8.44µM*	-1.2%[59 µM]	?	-5.9%	-25.4
CN(C)CCCN(C(=O)c1ccc(C(=O)c2ccccc2)cc1)c1nc2cc3c(cc2s1)OCO3	50.1µM*	-10.3%	?	?	44.7µM*	-0.3
COc1cc(C=NN2CCCCC2)cc(OC)c1OC	.	1.0%	.	.	.	-1.2
CCOC(=O)c1cc2c(=O)n3ccccc3nc2n(CCOC)c1=NC(=O)c1c(-c2ccccc2Cl)noc1C	4.8%	.	-0.1%[59 µM]	42.9%	4.4%	.
O=C(CCc1ccccc1)NNC(=O)c1cc(Cl)ccc1O	-0.7%	3.5%	.	35.7%	6.7%	1.0
CC(=O)NCCCS(=O)(=O)O	.	.	3.4%[12.7 µM]	.	.	.
Cc1cccc(Nc2n[nH]c(=S)s2)c1C	5.62µM*	29.9µM*	?	?	44.7µM*	.
CCOC(=O)Cc1csc(NC(=O)CSc2nc(-c3ccccc3)c(C#N)c(=O)[nH]2)n1	-13.3%	-6.8%	?	26.1%	-5.9%	-65.3*
Cc1cc(C)c(S(=O)(=O)Nc2ccc(N(C)C)cc2)c(C)c1-n1cnnn1	?	-10.9%	3.55µM*	-26.7%	39.8µM*	4.3
Cc1nc(NC(=O)c2ccccc2)sc1-c1csc(NCCc2ccccc2)n1	?	-28.5%	39.8µM*	-18.1%	?	-10.3
SMILES	JMJD2A Tudor inh	PLK1 PBD inh	G9a block	HP1b binding inh	BAZ2B inh	PI5P4Ka inh
N=C1CCC(=N)c2c1c(O)c1ccccc1c2O	14.1µM*	?	.	20µM*	14.1µM*	-71.8*
CC(C)N1CCc2c(sc(NC(=O)c3ccc(S(=O)(=O)N(C)C4CCCCC4)cc3)c2C(N)=O)C1	?	.	-22.7%[59 µM]	34.5%	3.1%	.
CCOC(=O)Cn1c(=O)oc2cc(S(=O)(=O)N3CCN(c4ccc(Cl)cc4)CC3)ccc21	-24.9%	.	-9.2%[59 µM]	17.6%	-6.6%	.
CC[C@]12c3[nH]c4cc(-c5ccco5)ccc4c3CCN1C(=O)[C@@H](CC(=O)NCc1ccc(OC)c(OC)c1)C[C@@H]2C(=O)N1CCN(C(=O)C2CC2)CC1	-34.8%	-1.1%	.	-11.6%	.	-0.7
CC(=Nc1cccc(C)c1)c1sc2ccccc2c1O	?	-6.8%	-22.4%	27.1%	-9.1%	.
CC1CCC/C(=N\NS(=O)(=O)c2ccccc2)C1 (configuration not stated)	-2.9%[11.4 µM]	?	31.6µM*	21.2%	0.6%	-10.0
O=C(CCN1C(=O)/C(=C/c2ccccc2F)SC1=S)Nc1cccnc1	?	-15.3%	.	-5.9%	1.12µM*	5.7
CC(=O)SC[C@@H](Cc1ccccc1)C(=O)NCC(=O)OCc1ccccc1	.	.	14.7%[5.15 µM]	.	.	.
O=C(Nc1nnc(C2=COCCO2)o1)c1cccc([N+](=O)[O-])c1	-14.6%	-12.9%	-20.9%	27.0%	79.4µM*	0.5
CN(C)c1ccc(C(CNS(=O)(=O)c2ccc(Cl)cc2)N2CCOCC2)cc1 (configuration not stated)	?	.	?	-18.0%	39.8µM*	.
O=C(Nc1c(Br)cc2c(c1Br)Cc1ccccc1-2)C(Cl)Cl	-10.4%	-0.2%	.	24.6%	.	10.8
CCCn1c(=O)c2ccccc2n2c(=S)[nH]nc12	1.41µM*	-12.3%	3.55µM*	26.6%	-5.2%	-10.2
COc1ccc(NC(=S)Nc2ccccn2)cc1	-7.7%	-8.5%	39.8µM*	37.6%	-32.9%	-2.3
CC1(c2ccc3ccccc3c2)NC(=O)N(CC(=O)NCC(C)(C)N2CCOCC2)C1=O (configuration not stated)	-3.3%	4.8%	8.2%	14.1%	6.1%	1.7
CCN(CC)CCCN1C(=O)C(=O)/C(=C(/O)c2ccc(OC)c(Cl)c2)C1c1ccco1 (configuration not stated)	.	.	44.7µM*	.	2.9%	.
COc1ccc(CNCC(C)NCc2ccc(OC)c(OC)c2)cc1OC (configuration not stated)	-17.8%	-12.6%	-12.6%	36.0%	-1.3%	-4.9
CCOC(=O)CC1=C(C(=O)OCC)C(c2cccs2)C(C#N)=C(N)O1 (configuration not stated)	-8.3%	-7.9%	-28.6%[59 µM]	20.3%	-38.6%	-6.2
CCCCn1c(N)c(N(CC(C)C)C(=O)C2CC(=O)N(Cc3ccco3)C2)c(=O)[nH]c1=O (configuration not stated)	-9.0%	-12.4%	-5.4%[0.501 µM]	18.3%	-2.2%	0.7
CCN(CC)S(=O)(=O)c1ccc(N2CCOCC2)c(NC(=O)c2ccc(C#N)cc2)c1	-3.8%	-18.4%	11.2µM*	39.8%	?	2.7
CN1CCN(S(=O)(=O)c2cccc(C(=O)Nc3ccccc3N3CCCC3)c2)CC1	-13.2%	-8.0%	?	1.8%	-28.9%	3.1
Cc1cccc(C(O)c2ncc(-c3ccc4ccccc4c3)[nH]2)c1C (configuration not stated)	.	-8.7%	.	.	.	-0.3
CCOC(=O)C1=C(CS(=O)(=O)c2ccc(C)c(C)c2)NC(=O)NC1c1ccccc1OCC (configuration not stated)	?	.	-30.7%[59 µM]	38.7%	-20.4%	.
